Screens from PubChem BioAssay.
The sample as a whole holds a higher share of hits than the screen did.
NOMO-1 viab = STK33 inhibitor candidate reducing NOMO-1 cell viability; NOMO-1 AML viability, CellTiter-Glo luminescence, 72 h; inhibition, % (concentration not given with the values); 37,000 compounds, 7.5% hits; in the data active = inhibition above about 80%
PD-1 reversal = activators reversing PD-1 mediated T-cell inhibition; primary human CD4 T cells, PD-L1 beads, CellTiter-Glo 96 h; activation, % (concentration not given with the values); 29,000 tested, under 10 active; AID 2316; call rule not given here
STK33 kin inh = blocks human STK33 kinase activity | Q9BYT3 | 27,000 compounds, 0.44% hits | ADP-Glo luminescence, MBP substrate | AID 2322 | inhibition, % at 12.5 µM; in the data active = inhibition above about 20%
Target sequence (Q9BYT3 whole entry, looked up): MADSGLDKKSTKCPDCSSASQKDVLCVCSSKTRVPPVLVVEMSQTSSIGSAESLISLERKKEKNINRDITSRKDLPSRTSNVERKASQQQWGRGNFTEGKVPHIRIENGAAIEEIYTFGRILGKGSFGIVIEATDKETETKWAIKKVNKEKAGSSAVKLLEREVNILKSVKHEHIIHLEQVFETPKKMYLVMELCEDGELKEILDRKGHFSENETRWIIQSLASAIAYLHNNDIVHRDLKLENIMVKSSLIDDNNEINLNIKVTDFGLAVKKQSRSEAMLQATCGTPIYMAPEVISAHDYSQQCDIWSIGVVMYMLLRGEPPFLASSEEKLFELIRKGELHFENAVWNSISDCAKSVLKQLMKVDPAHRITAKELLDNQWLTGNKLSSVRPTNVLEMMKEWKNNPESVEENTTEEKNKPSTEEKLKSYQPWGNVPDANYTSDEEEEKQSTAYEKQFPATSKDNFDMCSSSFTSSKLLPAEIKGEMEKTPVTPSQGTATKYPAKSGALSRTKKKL
Large screens that a line does not name were inactive.

Cc1cc(C)nc(/N=C2\NC(=O)CC(C(=O)O)N2c2cccc(C(F)(F)F)c2)n1 (stereo not drawn)	none
O=C(Nc1ccccc1C(=O)O)c1cccc(S(=O)(=O)Nc2ccccc2F)c1	none
C[C@H](CO)N1C[C@H](C)[C@@H](CN(C)C(=O)Nc2ccc(C(F)(F)F)cc2)Oc2ccc(NC(=O)Nc3ccc4c(c3)OCO4)cc2C1=O	none
CC(=O)N[N+]1=C(N)c2ccccc2C1	none (no result: STK33 kin inh)
COc1ccc(NC(=O)Nc2ccc3c(c2)CC(=O)N([C@H](C)CO)C[C@@H](C)[C@@H](CN(C)Cc2ccc(C(=O)Nc4ccccc4N)cc2)O3)cc1	NOMO-1 viab 89.6 (no result: STK33 kin inh)
CS(=O)(=O)N(CC(=O)Nc1ccc(Br)cc1F)c1cccc([N+](=O)[O-])c1	none
O=C(c1nn2c(C(F)(F)F)cc(-c3cccs3)nc2c1Cl)N1CCCc2ccccc21	NOMO-1 viab 107.4
O=C(CCc1ccc(O)cc1)c1c(O)cc(O)cc1O	STK33 kin inh 35 (no result: PD-1 reversal)
COc1ccc([Si](C)(C)[C@H]2[C@H](CCO)O[C@@]3(C(=O)N(Cc4cccc(NC(C)=O)c4)c4ccccc43)[C@@H]2C)cc1	STK33 kin inh 38 (no result: NOMO-1 viab, PD-1 reversal)
c1ccc(-c2nc(C34CC5CC(CC(C5)C3)C4)co2)cc1	NOMO-1 viab 99.2 (no result: STK33 kin inh)
COc1ccc(C(=O)COc2cccc(NC(=O)c3ccccc3C)c2)cc1	none
COC(=O)CN1C(=O)CN(c2nc(C)cc(C)n2)C1=O	none
CCOc1ccc(NC(=O)CSc2nc(C)nc3sc4c(c23)CCCC4)cc1	none
C[C@@H]1CCCCO[C@H](CN(C)Cc2ccc(Cl)c(Cl)c2)[C@@H](C)CN([C@H](C)CO)C(=O)c2cc(NS(=O)(=O)c3ccc(F)cc3)ccc2O1	none
C[C@@H]1CN([C@H](C)CO)C(=O)c2cccc(NC(=O)Nc3ccc(F)cc3)c2O[C@@H]1CN(C)CC1CCCCC1	none (no result: STK33 kin inh)
C[C@@H]1CN([C@@H](C)CO)C(=O)c2cccc(NC(=O)c3nc4ccccc4s3)c2O[C@@H]1CN(C)S(=O)(=O)c1ccccc1	NOMO-1 viab 102.1 (no result: STK33 kin inh)
O=C(O)C1CC(c2ccccc2)=C(c2ccccc2)CC1C(=O)c1ccccc1 (stereo not drawn)	none (no result: STK33 kin inh)
CS(=O)(=O)N(CC(=O)Nc1ccc(Br)c(Cl)c1)c1ccc(F)c(Cl)c1	none
CC1CCCCN1Cc1nc(N)nc(Nc2ccc3c(c2)OCCO3)n1 (stereo not drawn)	none (no result: PD-1 reversal)
C[C@H](CO)N1C[C@H](C)[C@H](CN(C)Cc2ccc3c(c2)OCO3)Oc2ccc(NC(=O)CCC(F)(F)F)cc2C1=O	NOMO-1 viab 92.0 (no result: STK33 kin inh)
COc1cccc(C(=O)Nc2sc3c(c2C(=O)NCc2cccnc2)CCCC3)c1	none
Cc1ccc(S(=O)(=O)N2C(=O)CCC2C(=O)Nc2cccc3c2CCCC3)cc1 (stereo not drawn)	none
CSCCC(Nc1ncnc2sc3c(c12)CCCC3)C(=O)O (stereo not drawn)	none (no result: PD-1 reversal)
C[C@H](CO)N1C[C@H](C)[C@H](CN(C)S(=O)(=O)c2ccccc2)Oc2c(NC(=O)c3nc4ccccc4s3)cccc2C1=O	NOMO-1 viab 87.7 (no result: STK33 kin inh)
CC(C)=CCOc1cc2oc(=O)ccc2cc1O	NOMO-1 viab 108.6 (no result: PD-1 reversal)
C[C@@H]1CN([C@H](C)CO)C(=O)c2cc(NC(=O)Cc3cn(C)c4ccccc34)ccc2O[C@@H]1CN(C)Cc1ccc(-c2ccccc2)cc1	NOMO-1 viab 112 (no result: PD-1 reversal, STK33 kin inh)
CC(C)[C@@H]1NC(=O)[C@@H](Cc2c[nH]c3ccccc23)n2c1nc1ccccc1c2=O	none
O=S(=O)(N[C@@H]1CCN(Cc2ccc(OCCO)cc2)C1)c1cccc2cccnc12	none (no result: NOMO-1 viab, PD-1 reversal)
CCN(CC(=O)Nc1ccccc1)S(=O)(=O)c1ccc(F)cc1	none (no result: PD-1 reversal)
C[C@H]1CN([C@@H](C)CO)C(=O)c2cc(NC(=O)Cc3cn(C)c4ccccc34)ccc2O[C@@H]1CN(C)Cc1ccc2c(c1)OCO2	NOMO-1 viab 98 (no result: PD-1 reversal, STK33 kin inh)
C=CC(C)(C)[C@@]12CC(=O)C(=O)N3/C(=C/c4cnc[nH]4)C(=O)N[C@]31N(OC)c1ccccc12	NOMO-1 viab 118
O=C(COc1ccc(C(=O)Nc2ccc(F)cc2)cc1)Nc1ccccc1C(F)(F)F	none
O=C(O)C1CCCCC1C(=O)Nc1ccc(C(=O)N2CCCCC2)c(Cl)c1 (stereo not drawn)	none (no result: PD-1 reversal)
CC1(O)CC(=O)c2c(ccc3c2C(=O)c2cccc(O)c2C3=O)C1 (stereo not drawn)	NOMO-1 viab 95
O=C(CSc1nnc(-c2ccccc2O)n1-c1ccccc1)Nc1ccc(Cl)c(C(=O)O)c1	none
C[C@@H]1CCCCO[C@H](CN(C)Cc2ccc(Cl)c(Cl)c2)[C@@H](C)CN([C@H](C)CO)C(=O)c2cc(N(C)C)ccc2O1	NOMO-1 viab 87
Cc1cc(C)c2c(n1)sc1c(Sc3nnc(-c4ccncc4)o3)ncnc12	none (no result: STK33 kin inh)
C[C@H]1CN([C@@H](C)CO)C(=O)c2cc(NS(=O)(=O)c3ccccc3)ccc2O[C@@H]1CN(C)Cc1ccc(Cl)c(Cl)c1	none
Cn1c(SCC(=O)Nc2cccc(C(F)(F)F)c2)nnc1-c1ccc(F)cc1	none
CS(=O)(=O)N(CC(=O)Nc1ccccc1-c1ccccc1)c1ccc(Br)cc1	none (no result: PD-1 reversal)
C[C@@H]1CN([C@@H](C)CO)C(=O)Cc2cc(NC(=O)Nc3ccc4c(c3)OCO4)ccc2O[C@@H]1CN(C)Cc1ccc2c(c1)OCO2	none
COC(=O)c1ccc(NC(=O)CSc2nnc(-c3cnccn3)n2C)cc1	none
COc1ccc(NC(=O)c2ccccc2NC(=O)COc2ccc(Cl)cc2)cc1	none (no result: PD-1 reversal)
CN(CC(=O)C1=C(c2ccc(Br)cc2)C(=O)c2ccccc2C1=O)c1ccccc1	NOMO-1 viab 125.8 (no result: STK33 kin inh)
CC(O)c1nc2ccccc2n1CCOc1ccc(Br)cc1 (stereo not drawn)	none (no result: PD-1 reversal)
C[C@H](CO)N1C[C@H](C)[C@H](CN(C)C(=O)Nc2ccccc2)Oc2ccc(NC(=O)Nc3ccc(C(F)(F)F)cc3)cc2CC1=O	NOMO-1 viab 92 (no result: PD-1 reversal, STK33 kin inh)
O=C1c2ccccc2O[C@@H](c2ccc(Cl)cc2)[C@@H]1O	NOMO-1 viab 114 (no result: STK33 kin inh)
C[C@H]1CN([C@@H](C)CO)C(=O)c2cc(NC(=O)Nc3ccc(C(F)(F)F)cc3)ccc2O[C@@H]1CN(C)C(=O)Nc1ccc(F)cc1	none (no result: STK33 kin inh)
CCOC(=O)c1c(NC(=O)c2ccc(Cn3cc(Br)cn3)o2)sc2c1CCCC2	none
CCn1c(SCC(=O)Nc2ccc(C)cc2Br)nnc1-c1ccc(Cl)cc1	none
C[C@@H]1CN([C@@H](C)CO)C(=O)c2cccc(NC(=O)c3ccc(-c4nccs4)cc3)c2O[C@H]1CN(C)Cc1ccc(C(=O)O)cc1	none (no result: STK33 kin inh)
C=Cc1c(S(C)(=O)=O)sc(C(=O)Oc2ccccc2)c1C	none
COc1cccc(C(=O)/C=c2\[nH]c(=O)/c(=C\c3cccs3)s2)c1	NOMO-1 viab 104.3
COc1ccccc1NC(=O)c1c(NCc2ccc(C)o2)sc2c1CCC2	none (no result: PD-1 reversal)
